This is a sample that favours compounds with a hit; in the whole collection about 4.1% have one here.
ssDAF12 agonist – S. stercoralis DAF-12 nuclear receptor activators, primary screen, cell-based, luminescence, HEK293, GRIP1 co-expression, lit1-tk-luc | Nuclear hormone receptor DAF-12 (Strongyloides stercoralis) | HEK293 ssDAF-12/GRIP1 lit1-tk-luc reporter; % of 3 µM dafachronic acid response | activation, % at 6.8 µM | 370,000 tested, 1% active;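 active means activation above the mean over all tested compounds plus 3 SD, cut at about 0.9% in these data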
DAX1 inh-1 – DAX1 (NR0B1) inhibitors on StAR promoter, primary screen, cell-based, luminescence, SF-1 (NR5A1), full-length DAX-1 | 370,000 tested, 1.1% active | inhibition, % at 6.8 µM | HEK293T StAR-luciferase reporter, SF-1/DAX-1 repression relief;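 active means inhibition above the mean over all tested compounds plus 3 SD, cut at about 3.6% in these data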;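 further: higher inhibition means more luminescence from relief of DAX-1 repression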
hcDAF-12 act – H. contortus DAF-12 nuclear receptor activators, primary screen, cell-based, luminescence, HEK293, lit1-tk-luc reporter | activation, % at 6.8 µM | HEK293 hcDAF-12 lit1-tk-luc reporter; 0% DMSO, 100% Δ7-dafachronic acid | 370,000 tested, 1.4% active;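 active means activation above the mean of all tested compounds plus 3 SD, cut at about 5.5% in these data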
DAX1 inh-2 – DAX1 (NR0B1) inhibitors, primary screen, cell-based, HEK293, Gal4-DAX1, luciferase luminescence; 340,000 tested, 0.99% active; inhibition, % at 6.75 µM; HEK293 Gal4-DAX1 luciferase reporter;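 active means inhibition above the mean over all tested compounds plus 3 SD, cut at about 4.2% in these data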;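 further: inhibition shows as a rise in luminescence from relieved DAX1 repression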
hgDAF-12 ag – H. glycines DAF-12 receptor agonists, primary screen, cell-based, luminescence, HEK293, GAL4 fusion, UAS-luciferase; Nuclear hormone receptor DAF-12 (Heterodera glycines), GAL4 fusion; HEK293 GAL4-hgDAF12 UAS-luciferase reporter, agonist luminescence; normalized to butyrate control; activation, % at 6.8 µM; 370,000 tested, 1.8% active;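 active means activation above a cutoff set at the mean of all screened compounds plus 3 SD, cut at about 10% in these data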
DAX1 conf – DAX1 (NR0B1) inhibitors relieving SF-1 repression, confirmation, cell-based, luminescence, HEK293T, full-length DAX-1, SF-1 activated StAR promoter; shares compounds with DAX1 inh-1; inhibition, % at 6.8 µM; 2,400 tested, 87% active; HEK293T StAR-promoter luciferase reporter, SF-1/DAX-1 repression;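 active means inhibition above the average of every tested compound plus 3 SD, cut at about 3.8% in these data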
Target sequence (P51843 whole entry, looked up): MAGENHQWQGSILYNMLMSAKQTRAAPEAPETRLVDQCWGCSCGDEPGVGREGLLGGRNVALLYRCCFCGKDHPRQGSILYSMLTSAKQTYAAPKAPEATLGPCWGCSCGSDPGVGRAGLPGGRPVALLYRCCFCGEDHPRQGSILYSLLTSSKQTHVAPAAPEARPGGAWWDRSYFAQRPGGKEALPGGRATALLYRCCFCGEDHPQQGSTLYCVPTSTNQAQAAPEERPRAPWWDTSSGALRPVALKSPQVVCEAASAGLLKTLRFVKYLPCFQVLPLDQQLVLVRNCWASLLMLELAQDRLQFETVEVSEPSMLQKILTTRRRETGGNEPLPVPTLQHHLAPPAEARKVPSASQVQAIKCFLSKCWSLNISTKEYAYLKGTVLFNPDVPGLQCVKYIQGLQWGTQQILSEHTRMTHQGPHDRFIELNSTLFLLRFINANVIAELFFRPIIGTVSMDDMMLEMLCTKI
SF1 mutant ctr – StAR reporter signal changes without DAX1, counter-screen for DAX1 inhibitor project, cell-based, luminescence, AF-2 mutant SF-1, transactivation; shares compounds with DAX1 inh-1; AID 652136, 2013; inhibition, % at 6.8 µM; 2,400 tested, 78% active; HEK293 StAR-luciferase, SF-1 AF2 mutant;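 active means inhibition above the mean of all tested compounds plus 3 SD, cut at about 3% in these data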
LXRb hcDAF ctr – LXR agonists, Gal4 luciferase reporter, confirmation, counter-screen for hcDAF-12 agonist project, cell-based, luminescence, HEK293, H. contortus campaign. 3,400 tested, under 10 active. activation, % at 6.8 µM. HEK293 Gal4-LXR tk-luc reporter, 24 h; normalized: DMSO 0%, positive control 100%. shares compounds with hcDAF-12 act;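 active means mean percent activation of the reporter above a cutoff set as the average over tested compounds plus their standard deviation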
hcDAF12 conf – H. contortus DAF-12 receptor agonists, confirmation, cell-based, luminescence, HEK293, lit1-tk-luc, triplicate | shares compounds with hcDAF-12 act | HEK293 hcDAF-12 lit1-tk-luc reporter; % of Δ7-dafachronic acid response | activation, % at 6.8 µM | AID 743032, 2013 | 3,400 tested, 61% active;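 active means mean activation across triplicate tests above the threshold derived from the earlier primary screen, cut at about 5.5% in these data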
Large screens that a line does not name were inactive (follow-up assays come after a bar, where shown).

O=C(CCN1C(=O)NC2(CCCC2)C1=O)Nc1ccc(-c2nc3ccccc3s2)cc1	ssDAF12 agonist 1.0, DAX1 inh-1 5.8, hcDAF-12 act 7.7, hgDAF-12 ag 13 | DAX1 conf 13 | SF1 mutant ctr 5.8 | LXRb hcDAF ctr inactive | hcDAF12 conf 7.6
O=C(NCCc1ccc(Cl)cc1)c1ccc2nccnc2c1	DAX1 inh-1 5.4 | DAX1 conf 8.2 | SF1 mutant ctr 7.9
NC(=O)C1CCN(C(=O)c2cc3c(s2)CCCC3)CC1	DAX1 inh-1 5.7 | DAX1 conf 4.9 | SF1 mutant ctr inactive
C/C(C=NNC(=O)c1cc(-c2ccc(C)c(C)c2)n[nH]1)=C/c1ccco1	none (no result: DAX1 inh-2)
Cc1c(C(=O)Nc2cnccn2)oc2ccccc12	none (no result: ssDAF12 agonist, DAX1 inh-1, hcDAF-12 act, hgDAF-12 ag)
COc1cccc(/C=N/Nc2nnc3c(n2)[nH]c2ccccc23)c1OC	hcDAF-12 act 7.1 | LXRb hcDAF ctr inactive | hcDAF12 conf inactive
CCCOC1CCCN(C(=O)c2cc(COc3c(F)cccc3F)on2)C1 (stereo not drawn)	DAX1 inh-1 4.5 | DAX1 conf 4.4 | SF1 mutant ctr 5.5
Fc1ccc(-c2nnc(-c3ccc4ccccc4c3)o2)cc1	ssDAF12 agonist 2.1, DAX1 inh-1 7.0, hcDAF-12 act 8.0, hgDAF-12 ag 20 | DAX1 conf 11 | SF1 mutant ctr 5.2 | LXRb hcDAF ctr inactive | hcDAF12 conf 12
COc1ccc(C(=O)N[C@H]2CC[C@@]34CCCN3C(=O)CCC[C@H]4[C@H]2C)cc1	none (no result: DAX1 inh-1, DAX1 inh-2)
Cc1c(C(=O)Nc2nc3ccccc3[nH]2)oc2ccccc12	ssDAF12 agonist 3.8, DAX1 inh-1 5.7, hcDAF-12 act 24, hgDAF-12 ag 21 | DAX1 conf 14 | SF1 mutant ctr 7.4 | LXRb hcDAF ctr inactive | hcDAF12 conf 13
CC(C)c1cc(C(=O)Nc2ccc3c(c2)OCO3)no1	ssDAF12 agonist 2.0, DAX1 inh-1 6.4, hcDAF-12 act 12 | DAX1 conf 16 | SF1 mutant ctr 7.1 | LXRb hcDAF ctr inactive | hcDAF12 conf 7.9
Cc1nn(-c2ccccc2)c(N)c1N=Nc1cccc(S(=O)(=O)N2CCOCC2)c1	none
COc1cc(C(=O)N2CCN(C(=O)c3cc(-c4ccc(Br)cc4)n[nH]3)CC2)cc(OC)c1OC	none
O=C(NCCc1ccccc1)c1ccccc1NC(=O)C1CC=CCC1C(=O)O (stereo not drawn)	ssDAF12 agonist 1.2, DAX1 inh-1 4.7, hcDAF-12 act 11, hgDAF-12 ag 11 | DAX1 conf 7.6 | SF1 mutant ctr 7.5 | LXRb hcDAF ctr inactive | hcDAF12 conf 7.2
COc1ccc(-c2cc3ccccc3c(=O)o2)cc1	ssDAF12 agonist 2.2, DAX1 inh-1 7.7, hcDAF-12 act 12, hgDAF-12 ag 25 (no result: DAX1 inh-2) | DAX1 conf 13 | SF1 mutant ctr 6.6 | LXRb hcDAF ctr inactive | hcDAF12 conf 11
COc1ccc(C)cc1N(CC(=O)NCCSCc1ccco1)S(=O)(=O)c1ccc(C)cc1	none
O=C1NN(c2ccccc2)C(=O)/C1=C/c1coc2ccccc2c1=O	ssDAF12 agonist 1.7, DAX1 inh-1 4.8, hcDAF-12 act 17, hgDAF-12 ag 13 | DAX1 conf inactive | SF1 mutant ctr inactive | LXRb hcDAF ctr inactive | hcDAF12 conf inactive
c1ccc(-c2ncc3ccccn23)cc1	none
Cc1cc(Cl)c2oc(C(=O)N3CCN(C4CCS(=O)(=O)C4)CC3)c(C)c2c1 (stereo not drawn)	none
CC(=O)Nc1sc2c(c1-c1nc3ccccc3s1)CN(C(C)C)C2	none (no result: DAX1 inh-1, DAX1 inh-2)
CC(=O)c1cccc(OCc2cc(C(=O)N(C)CCc3cnn(C)c3)no2)c1	none
O=C(CCCN1C(=O)/C(=C\c2ccccc2)SC1=S)Nc1ccc(C(=O)O)cc1	none
O=C(NCc1cccs1)C1CCCN(S(=O)(=O)c2cccc3ccccc23)C1 (stereo not drawn)	none (no result: DAX1 inh-2)
CCOc1ccc(OCc2cccc(C(=O)O)c2)cc1	ssDAF12 agonist 1.0, DAX1 inh-1 6.6, hcDAF-12 act 8.8, hgDAF-12 ag 11 | DAX1 conf 15 | SF1 mutant ctr 7.9 | LXRb hcDAF ctr inactive | hcDAF12 conf 15
CCc1nc2ccc(C(=O)NCCCn3ccnc3)cn2c1N(C)CCC(C)C	none (no result: DAX1 inh-2)
CC(C)(C)NC(=O)C1(C)CCC(=O)N1CCCn1ccnc1 (stereo not drawn)	none (no result: DAX1 inh-2)
Cc1ccc(CSc2nc3ccncc3[nH]2)cc1	ssDAF12 agonist 1.4, DAX1 inh-1 13, hcDAF-12 act 11, hgDAF-12 ag 18 | DAX1 conf 16 | SF1 mutant ctr 9.6 | LXRb hcDAF ctr inactive | hcDAF12 conf 10
